The list is not random: actives were taken first. Their share in the collection is about 2.7%.
Nrf2 block – Nrf2 qHTS screen for inhibitors; A549 ARE-Fluc reporter, luciferase luminescence, 18-24 h; 360,000 tested, 2.1% active; Potency, µM (titrated, usually from 46 µM), inactives show top-dose activity change, negative = inhibition, hits mostly inhibitors; further: potency means the concentration at half of the fitted maximal effect; on the % scale 0 is the no-effect control and ±100 the full control effect; nearly all actives have a fitted effect of over 60% in size
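Two sequential reads on A549 ARE_Fluc cells exposed to compound for 18-24 h: a CellTiter-Fluor fluorescence read for viability, then a luciferase luminescence read for Nrf2/ARE activity.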
IDH1 R132H inh – qHTS for Inhibitors of mutant isocitrate dehydrogenase 1 (IDH1): qHTS. AID 602179, 2012. 390,000 tested, 0.093% active. IDH1-R132H enzyme, NADPH consumption, diaphorase/resazurin fluorescence. Isocitrate dehydrogenase [NADP] cytoplasmic (Homo sapiens), O75874. Potency, µM (series often up to 76.6 µM), for inactives: top-dose activity change, negative = inhibition, usual class: inhibitors; further: potency means the concentration at half of the fitted maximal effect; on the % scale 0 is the no-effect control and ±100 the full control effect; nearly all actives have a fitted effect of over 65% in size
Target sequence (O75874 whole entry R132H, stated change not applied): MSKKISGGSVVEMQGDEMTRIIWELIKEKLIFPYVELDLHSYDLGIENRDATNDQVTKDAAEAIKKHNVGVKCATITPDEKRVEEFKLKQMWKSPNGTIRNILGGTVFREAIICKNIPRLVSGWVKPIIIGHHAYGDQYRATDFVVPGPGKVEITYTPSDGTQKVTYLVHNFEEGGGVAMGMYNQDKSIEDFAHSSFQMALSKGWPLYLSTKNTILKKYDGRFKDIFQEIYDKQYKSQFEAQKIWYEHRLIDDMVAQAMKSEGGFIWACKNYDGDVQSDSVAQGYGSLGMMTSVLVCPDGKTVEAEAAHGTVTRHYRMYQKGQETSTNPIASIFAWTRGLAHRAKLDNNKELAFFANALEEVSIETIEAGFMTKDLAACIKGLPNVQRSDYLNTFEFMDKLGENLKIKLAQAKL
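IDH1-R132H (0.5 ug/mL) preincubated 30 min with compound, then NADPH (0.016 mM) and alpha-KG (2 mM) added; 80 min at RT, pH 7.5. Remaining NADPH coupled via diaphorase/resazurin to fluorescence (540/590 nm); concentration-response curves normalized to no-enzyme control.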
A549 tox-1 – Nrf2 qHTS screen for inhibitors: counterscreen for cytotoxicity; A549 ARE-Fluc cells, CellTiter-Fluor viability, 18-24 h; Potency, µM (top dose mostly 46 µM), inactives show at the highest dose activity change, negative = cytotoxicity, hits mostly inhibitors; 390,000 tested, 0.16% active; AID 504648, 2011; further: potency means the concentration at half of the fitted maximal effect; on the % scale 0 is the no-effect control and ±100 the full control effect
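Cytotoxicity counterscreen: CellTiter-Fluor fluorescence was measured in A549 ARE_Fluc cells after 18-24 h of compound exposure in a concentration series. The subsequent BugLite luminescent read reports ARE-luciferase activity.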
ALOX12 inh – Primary qHTS assay for inhibitors of human arachidonate 12S-lipoxygenase (ALOX12): Round 2. Polyunsaturated fatty acid lipoxygenase ALOX12 (Homo sapiens), P18054. purified 12hLO, xylenol orange hydroperoxide absorbance. Potency, µM (titrated, usually from 108 µM), without a hit: at the top dose activity change, negative = inhibition, actives largely listed as inhibitors. 580,000 tested, 1.1% active; further: potency means the concentration at half of the fitted maximal effect; on the % scale 0 is the no-effect control and ±100 the full control effect
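Purified human 12hLO (150 nM final) in 25 mM Hepes, 0.01% Triton X-100, pH 7.0 was preincubated 15 min at room temperature with compound. Then 40 uM arachidonic acid was added, 30 min. Hydroperoxide was read by Fe-XO absorbance ratio 573/405 nm.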
LDHA inh – qHTS assay for inhibitors of human lactate dehydrogenase; 480,000 tested, 0.15% active; AID 1347041, 2019; activity change, % (values are at about 110 or 230 µM); purified LDHA, NADH/diaphorase-resazurin fluorescence; hits give low values; in the data active means activity change below about -30%; inconclusive means mostly about -25% to -30%;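 further: plate controls were DMSO wells for no effect and wells without enzyme for full effect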
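Resorufin fluorescence (ex540/em590), read at 0 and 20 min after diaphorase/resazurin addition, reports the NADH left after a 5 min room-temperature reaction of 2 nM human LDH5 with 0.06 mM NADH and 0.2 mM pyruvate.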
Nrf2 activator – qHTS of Nrf2 Activators; AREc32 ARE-luciferase reporter (MCF7-derived line), luminescence, 24 h; Potency, µM (series often up to 46.1 µM), inactives show top-dose activation, actives largely listed as activators; 410,000 tested, 0.31% active; AID 624171, 2012; further: potency means the concentration at half of the fitted maximal effect; % of control where 0% means no effect; nearly all actives have a fitted effect of over 65% in size
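ARE activation measured as luciferase luminescence (Steady-Glo, 30 min RT) in AREc32_Fluc cells after 24 hr compound exposure at 37 deg C, 5% CO2; cells seeded overnight at 1000/well in OPTI-MEM, 5% FBS.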
FLuc counter 3 – Nrf2 qHTS screen for inhibitors: Purified Fluc Biochemical Counterscreen for Hit Validation; purified firefly luciferase, luminescence inhibition; AID 720522, 2013; Potency, µM (series often up to 57.5 µM), without a hit: top-dose activity change, negative = inhibition, most hits filed as inhibitors; 1,400 tested, 4% active; shares compounds with Nrf2 block; further: potency means the concentration at half of the fitted maximal effect; on the % scale 0 is the no-effect control and ±100 the full control effect; nearly all actives have a fitted effect of over 65% in size
A549 tox-2 – Nrf2 qHTS screen for inhibitors: A549 ARE-Fluc Cytotoxicity Counterscreen for Hit Validation; Potency, µM (titrated, usually from 46.1 µM), without a hit: top-dose activity change, negative = cytotoxicity, hits mostly inhibitors; AID 720523, 2013; 1,400 tested, 2% active; A549 ARE-Fluc cells, cytotoxicity counterscreen; shares compounds with Nrf2 block;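 further: potency means the concentration at half of the fitted maximal effect; cells exposed to compounds for 18 to 24 hours; on the % scale 0 is the no-effect control and ±100 the full control effect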
Nrf2 ARE inh – Nrf2 qHTS screen for inhibitors: Nrf2 A549 ARE-Fluc Confirmation Assay for Hit Validation | shares compounds with Nrf2 block | A549 ARE-firefly luciferase reporter, luminescence | Potency, µM (series often up to 46.1 µM), for inactives: at the highest dose activity change, negative = inhibition, hits mostly inhibitors | 1,400 tested, 74% active; further: potency means the concentration at half of the fitted maximal effect; on the % scale 0 is the no-effect control and ±100 the full control effect; nearly all actives have a fitted effect of over 65% in size
* hit, by the source's call; ? = inconclusive; · = no result given; [ ] = dose if it differs, or a comment. Unless noted, the call rests on the fitted dose curve; in most records, active means well fitted curve in the direction sought with a large enough effect; inconclusive means small, poorly fitted or top-dose-only effect, or another doubt; inactive means no such curve, though single readings can be large; an effect the other way counts as inactive or inconclusive.

SMILES	Nrf2 block	IDH1 R132H inh	A549 tox-1	ALOX12 inh	LDHA inh	Nrf2 activator	FLuc counter 3	A549 tox-2	Nrf2 ARE inh
O=C(Nc1c(F)cccc1F)c1cnc(N2CCN(c3ccccn3)CC2)c2ccccc12	9.2µM*	2.0%	?	20.0%	1.1	-0.5%	-9.7%	-11.0%	?
O=C(Nc1cccc(S(=O)(=O)C(F)F)c1)c1ccc(S(=O)(=O)N2CCCC2)cc1	5.8µM*	8.1%	?	13.2%	1.0	0.1%	1.7%	-7.3%	?
Cc1nc2cc(-c3cccc(F)c3)nn2c(C)c1CCC(=O)Nc1ccc(F)c(Cl)c1	·	·	·	23.9%	-5.6	·	·	·	·
CCOc1ccc(OCC)c(Nc2ccc3cc(S(=O)(=O)N4CCCC4)ccc3n2)c1	3.6%	12.5%	-1.4%	?	13.9	0.0%	·	·	·
Cc1ccc(S(=O)(=O)N2CCC(C(=O)Nc3ccc(C)c(Cl)c3)CC2)cc1	?	-3.2%	-14.0%	-15.2%	-7.2	7.8%	-2.3%	-16.5%	7.31µM*
CCOc1ccc(-c2c[n+]3c(n2-c2ccccc2)CCCCC3)cc1	0.92µM*	9.4%	?	-1.2%	-5.3	-0.1%	0.7%	-16.0%	10.3µM*
COc1cc(-c2c(C#N)c(N)nc(SCc3ccncc3)c2C#N)cc(OC)c1OC	-27.8%	-0.1%	13.7%	14.2%	-1.3	10.7%	·	·	·
Cc1ccc(NC(=O)COc2ncnc3ccccc23)c(C)c1	·	·	·	?	7.6	·	·	·	·
O=C1C=CCC(/C=C/c2ccccc2)O1 (centres undefined)	2.59µM*	-1.0%[38.3 µM]	-16.4%	6.9%	-2.4	6.4%	-9.1%	?	1.3µM*
C=CCNc1nc(C(=O)OCC(=O)N(C)CC(=O)Nc2ccc(F)cc2)cs1	·	·	·	-6.3%	-0.4	·	·	·	·
Cn1cccc/c1=N\c1cccc[n+]1C	2.91µM*	13.1%	-21.6%	?	?	2.6%	-0.9%	-12.5%	5.8µM*
Cc1ccc(C)c(N2CCN(C(=O)CCS(=O)(=O)c3ccc4c(c3)NC(=O)C(C)S4)CC2)c1 (centres undefined)	6.51µM*	2.2%	-1.2%	-6.7%	-7.5	-0.5%	0.5%	-15.3%	6.51µM*
CCN(CC)CC(=O)NN(Cc1ccccc1)c1ccccc1	6.0%	4.1%	-0.7%	?	-16.9	0.7%	·	·	·
O=C1/C(=C/c2ccc(Cl)cc2)SC(=S)N1CCC(=O)N1CCCCC1CCO (centres undefined)	6.0%	0.5%	-15.4%	-6.6%	0.1	?	·	·	·
COc1ccc(-n2c(-c3ccc(Br)cc3)c[n+]3c2CCCCC3)cc1	?	9.9%	-2.2%	?	-8.7	2.5%	·	·	·
CCn1nnnc1SCc1nnc(-c2c(-c3ccccc3)noc2C)o1	·	·	·	17.5%	3.1	·	·	·	·
Cc1ccc(-c2onc(C)c2C)cc1S(=O)(=O)N1c2ccccc2CC1C (centres undefined)	8.2µM*	0.0%	-18.7%	-4.1%	1.4	0.0%	1.8%	-6.6%	?
CCC(=O)N1N=C(c2c(-c3ccccc3)c3cc(Cl)ccc3n(C)c2=O)CC1c1cccs1 (centres undefined)	·	·	·	?	4.1	·	·	·	·
C=CCOc1ccc(NC(=O)C(=O)NCCCn2ccnc2)cc1	-26.7%	1.9%	-0.9%	5.7%	-0.3	-0.6%	·	·	·
S=C(NCc1ccccc1)Nc1cccc2cnccc12	2.59µM*	2.3%	-13.1%	-21.7%	3.4	3.9%	-13.7%	-2.2%	7.31µM*
Cc1ccc(CNc2c(C)c(C)nc3nncn23)cc1	3.66µM*	-8.9%	-7.4%	-26.7%	-2.7	4.3%	-1.1%	0.8%	4.11µM*
COc1ccc(/C=C2\SC(=O)N(CCCC(=O)Nc3cc(Cl)ccc3C(=O)O)C2=O)cc1	0.731µM*	2.7%	-9.7%	35.5µM*	-6.0	-2.3%	12µM*	-5.7%	1.46µM*
CC(CC(=O)Nc1ccc(Cl)c(S(=O)(=O)N2CCOCC2)c1)c1ccccc1 (centres undefined)	7.31µM*	11.6%	-18.7%	?	0.9	1.8%	-0.7%	-4.3%	3.26µM*
COc1cc(-c2nnc(NC(=O)c3ccc(S(=O)(=O)N4CCOCC4)cc3)o2)cc(OC)c1OC	·	·	·	1.2%	·	·	·	·	·
COc1ccc(-c2cc(C)no2)cc1S(=O)(=O)Nc1ccccc1	16.6%	3.5%	-14.4%	7.8%	-9.7	4.0%	·	·	·
SMILES	Nrf2 block	IDH1 R132H inh	A549 tox-1	ALOX12 inh	LDHA inh	Nrf2 activator	FLuc counter 3	A549 tox-2	Nrf2 ARE inh
Cc1ccc(NC(=O)N2CCN(Cc3ccc4c(c3)OCO4)CC2)cc1	?	0.1%	?	-5.5%	-7.4	1.9%	·	·	·
COC(=O)c1ccc(C2/C(=C(\O)c3ccc(F)cc3)C(=O)C(=O)N2c2ccccn2)cc1 (centres undefined)	·	·	·	?	-5.2	·	·	·	·
Cc1ccc2c(CN3CCN(C)CC3)cc(=O)oc2c1C	·	·	·	17.9%	-1.0	·	·	·	·
Cc1ncc(CO)c2c1Oc1nc(-c3ccccc3)nc(SCC(=O)Nc3cccc(O)c3)c1C2	1.84µM*	0.8%	?	?	-1.6	-0.1%	-2.2%	-14.4%	5.8µM*
COc1ccc(-n2c(-c3ccccc3)c[n+]3c2CCC3)cc1	9.2µM*	4.3%	-12.3%	25.2%	-2.2	0.4%	0.9%	-12.2%	6.51µM*
CC(C)OCCCN1C(=O)c2[nH]nc(-c3ccccc3O)c2C1c1ccc(OCc2ccccc2)cc1 (centres undefined)	?	-5.2%	?	-9.5%	-5.3	-3.2%	·	·	·
COc1ccc(NC(=O)CN(C)C(=O)c2cccc(S(=O)(=O)N3CCN(c4ccc(F)cc4)CC3)c2)cc1	5.8µM*	10.3%	?	3.5%	-3.3	0.2%	3.4%	-9.7%	18.4µM*
COc1cccc(-c2noc(-c3cc4cc(Cl)ccc4oc3=O)n2)c1OC	·	·	·	2.8%	-1.9	·	·	·	·

Screens as filed in PubChem.
